Screening data: PubChem BioAssay, National Center for Advancing Translational Sciences (NCATS)
HT1080-NT tox: kills 2HG-producing HT-1080-NT fibrosarcoma cells. HT-1080-NT fibrosarcoma viability, CellTiter-Glo ATP luminescence, 48 h. Potency, µM (top dose mostly 46.1 µM), most hits filed as cytotoxic. 1.6% of 360,000 active. AID 686970;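 note: NT is the 2HG producing partner of a matched IDH1 knockdown line; nearly all actives have a fitted effect of over 55% in size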
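Read-out is CellTiter-Glo luminescence after 10 minutes at room temperature, following 48 hours' compound treatment of HT-1080-NT cells (750 cells/well, RPMI, 5% FBS, 37 degrees C).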
S2 tox: reduces viability in counter-screen for ATXN expression inhibitors; S2 cells (HEK-293 line with an ATXN2-luciferase reporter) viability, CellTiter-Fluor protease fluorescence, 24 h; Potency, µM (top dose mostly 56.7 µM), actives largely listed as cytotoxic; 0.49% of 400,000 active; note: nearly all actives have a fitted effect of over 40% in size
KB-3-1 cytotox: kills parental KB-3-1 adenocarcinoma cells; AID 1347075; Potency, µM (series often up to 46.1 µM), usual class: cytotoxic; 1.4% of 400,000 active; KB-3-1 viability, CellTiter-Glo ATP luminescence, 72 h; note: nearly all actives have a fitted effect of over 60% in size
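KB-3-1 cells, DMEM (no phenol red) + 10% FBS; compound by pin transfer, 72 h, 37 °C. Readout: CellTiter-Glo luminescence after 10 min. Data normalized, curve-fitted.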
KB-V1 cytotox: KB-V1 MDR subline cytotoxicity; KB-V1 MDR cells viability, CellTiter-Glo, 72 h; Potency, µM (doses to about 46.1 µM), actives largely listed as cytotoxic; 3.4% of 400,000 active; note: nearly all actives have a fitted effect of over 60% in size
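KB-V1 cells (P-gp-expressing MDR subline of KB-3-1) in phenol-red-free DMEM with 10% FBS were exposed to library compounds over a concentration series for 72 h at 37 degrees C. Viability read by CellTiter-Glo luminescence; concentration-effect curves fitted after normalization.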
HT1080 IDH1KD tx: HT-1080 IDH1 knockdown cell toxicity (counter line); Potency, µM (highest dose often 46.1 µM), actives largely listed as cytotoxic; HT-1080 IDH1 knockdown viability, ATP luminescence, 48 h; AID 686971; 2% of 360,000 active
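After a 2 h attachment period, IDH1KD HT-1080 cells took pin-transferred compound for 48 h at 37 °C; ATP-based luminescence after 10 min room-temperature reagent incubation reported viability.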
ATXN2 expr inh: reduces ATXN2 reporter expression in HEK-293 cells. 0.72% of 360,000 active. Potency, µM (top dose mostly 57 µM), usual class: inhibitors. HEK-293 ATXN2-luciferase reporter, luminescence, 24 h; note: nearly all actives have a fitted effect of over 55% in size
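qHTS (up to 57 uM final) was run with 24 h compound exposure of reporter cells at 37 °C. Each well was multiplexed: SteadyGlo luminescence measured ATXN2-luciferase expression after a fluorogenic Gly-Phe-AFC viability readout (25 uM final).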
Large screens that a line does not name were inactive. This is a sample that favours compounds with a hit; in the whole collection about 6.2% have one here. Calls come from the whole dose curve; as a rule, active = well fitted curve in the direction sought with a large enough effect; inconclusive = small, poorly fitted or top-dose-only effect, or another doubt; inactive = no such curve, though single readings can be large; an effect the other way counts as inactive or inconclusive.

O=C(Nc1ccc(S(=O)(=O)NC2=NCCCCC2)cc1)c1ccc(C(F)(F)F)cc1	S2 tox inconclusive, KB-3-1 cytotox 21µM, KB-V1 cytotox 21µM (no result: ATXN2 expr inh)
COC(=O)c1cc(=O)n(CCc2ccccc2F)c(=Nc2ccc(F)c(Cl)c2)s1	HT1080-NT tox 20.6µM, KB-3-1 cytotox inconclusive, HT1080 IDH1KD tx 18.4µM, ATXN2 expr inh 26.7µM (no result: S2 tox)
COc1ncc(-c2c(-c3ccccc3OC)sc3ccccc23)cn1	HT1080-NT tox inconclusive, KB-3-1 cytotox inconclusive, HT1080 IDH1KD tx 16.4µM
Cn1c2c(c3cnc4cc(Cl)ccc4c31)CNCC2	none (no result: HT1080-NT tox, S2 tox, HT1080 IDH1KD tx, ATXN2 expr inh)
CCOc1ccc(C(=O)NCC(c2cccs2)N(C)C)cc1OCC (stereo not given)	KB-V1 cytotox 23.1µM
COc1cc2nc(N3CCCN(C)CC3)nc(OC3CCN(C)CC3)c2cc1OC	none (no result: HT1080-NT tox, S2 tox, HT1080 IDH1KD tx, ATXN2 expr inh)
CC(C)C[C@H](CO)Nc1nc(Nc2cccc(Cl)c2)c2ncn(C(C)C)c2n1	S2 tox 22µM, ATXN2 expr inh inconclusive
CCOC(CNC(=O)c1ccc2c(c1)nc(C)n2-c1cccc(F)c1)OCC	KB-V1 cytotox 21µM
CC(C)c1c(C(=O)NCCN2CCOCC2)cnn1-c1nccc(-c2ccco2)n1	none (no result: HT1080-NT tox, KB-3-1 cytotox, KB-V1 cytotox, HT1080 IDH1KD tx, ATXN2 expr inh)
O=C1CC(c2ccccc2)CC(O)=C1C=NCc1ccccc1 (stereo not given)	none
CCCc1nc(SCC(=O)N2CCOCC2)c2c(C)c(C)sc2n1	KB-V1 cytotox 9.2µM
COc1ccc(/C=C2/CC/C(=C\c3ccc(OC)c(OC)c3OC)C2=O)c(OC)c1OC	KB-V1 cytotox 2.1µM
Cc1ccnc2c(Cl)cccc12	none (no result: HT1080-NT tox, S2 tox, HT1080 IDH1KD tx, ATXN2 expr inh)
COc1cc(-c2nnc(-c3cccs3)o2)cc(OC)c1OC	KB-V1 cytotox inconclusive
Cc1cccn2c(=O)c3cc(C(=O)NC4CCCCC4)n(C)c3nc12	KB-3-1 cytotox inconclusive, KB-V1 cytotox inconclusive
CCOC(=O)/C(C#N)=C\c1cccnc1	none
NC(=O)c1cccc(-c2ccnc3c2CC(C(=O)NCCc2ccccc2)O3)c1 (stereo not given)	HT1080-NT tox inconclusive, KB-3-1 cytotox inconclusive, HT1080 IDH1KD tx 7.3µM
COC(=O)c1cc(=O)n(Cc2ccc3c(c2)OCO3)c(=Nc2ccc(F)cc2)s1	KB-3-1 cytotox inconclusive
COc1ccc2[nH]c(=O)c(CN(CC3CCCO3)C(=S)Nc3ccccc3)cc2c1 (stereo not given)	none (no result: ATXN2 expr inh)
C[C@H]1C(=O)N(c2ccccc2)[C@@H]1c1ccccc1	none
COc1cccc(N2CCN(C(=O)CCCCCNc3nc(=S)[nH]c4ccccc34)CC2)c1	KB-V1 cytotox 10µM, HT1080 IDH1KD tx inconclusive (no result: ATXN2 expr inh)
CCc1cccc(NC(=O)Cn2c(=O)n(CCCCCC(=O)NCc3ccc(F)cc3)c(=O)c3sccc32)c1	none (no result: HT1080-NT tox, HT1080 IDH1KD tx)
Cc1cccc(N2CCN(C(=O)c3cnn(-c4ccc(F)cc4F)c3C3CCN(C(=O)OC(C)(C)C)CC3)CC2)c1C	KB-3-1 cytotox inconclusive (no result: HT1080-NT tox, S2 tox, HT1080 IDH1KD tx, ATXN2 expr inh)
COC(=O)c1ccc(C(=O)NC2CCCc3c2cnn3-c2ccccc2F)nc1 (stereo not given)	HT1080-NT tox inconclusive, KB-3-1 cytotox inconclusive, KB-V1 cytotox 4.1µM, HT1080 IDH1KD tx inconclusive
O=C(c1cnn(-c2nccc(-c3ccco3)n2)c1C1CC1)N1CCCCC1c1cccnc1 (stereo not given)	none (no result: HT1080-NT tox, KB-3-1 cytotox, KB-V1 cytotox, HT1080 IDH1KD tx, ATXN2 expr inh)
CC(C)C(=O)Nc1cccc(C2CN3CCSC3=N2)c1 (stereo not given)	none (no result: HT1080-NT tox, KB-3-1 cytotox, KB-V1 cytotox, HT1080 IDH1KD tx)
CCOC(=O)c1[nH]c2ccc(Br)cc2c1NC(=O)CCN1CCCC(C)(C)C1	KB-V1 cytotox 3.26µM
COc1ccc(/C=C2\COc3ccccc3C2=O)cc1OC	HT1080-NT tox 12µM, KB-3-1 cytotox inconclusive, HT1080 IDH1KD tx 18µM
CC(=O)c1cccc(-c2ccnc3c2CC(C(=O)NCc2ccc(F)c(F)c2)O3)c1 (stereo not given)	HT1080-NT tox inconclusive, S2 tox inconclusive, KB-3-1 cytotox 5.2µM, KB-V1 cytotox inconclusive, HT1080 IDH1KD tx inconclusive
C/C(=N\Nc1nc2ccccc2c(=O)n1O)c1ccco1	KB-3-1 cytotox 20.6µM, KB-V1 cytotox 14.6µM
O=C(Nc1nc2ccccc2[nH]1)C1CC1	HT1080-NT tox inconclusive, S2 tox inconclusive, KB-3-1 cytotox inconclusive, KB-V1 cytotox 10µM, HT1080 IDH1KD tx inconclusive
Cc1ccc(C)c(NC(=O)CSc2c(C)cnc3c2c(=O)n(C)c(=O)n3C)c1	S2 tox inconclusive (no result: HT1080-NT tox, HT1080 IDH1KD tx)
COc1cc(/C=C(\C#N)c2nc3ccc(C)cc3[nH]2)cc([N+](=O)[O-])c1O	S2 tox 17.8µM
CCn1cc(CN2CCCC(C(=O)Nc3cccc(-c4cc5ccccc5[nH]4)c3)C2)cn1 (stereo not given)	HT1080-NT tox 16µM, KB-V1 cytotox inconclusive, HT1080 IDH1KD tx inconclusive, ATXN2 expr inh inconclusive
